Assay [1] is described as follows: A CellTox Green Cytotoxicity Assay to monitor cytotoxicity in HEK293 cells - 32 hour (AID 1224881). Also: nearly all actives have a fitted effect of over 40% in size. The method, boiled down: (§1)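 Seeding of HEK293 cells together with cytotoxicity dye preceded a 5 h incubation at 37 C/5% CO2. Test compounds in DMSO were then added and fluorescence monitored across 40 h.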
Assay [2] is described as follows: A CellTox Green Cytotoxicity Assay to monitor cytotoxicity in HepG2 cells - 0 hour (AID 1224882). Also: nearly all actives have a fitted effect of over 35% in size. The method, boiled down: (§2)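 Nonlytic assay: viable cells exclude the dye, so fluorescence scales with cell death. HepG2 at 600 cells/well, compounds added after 5 h, signal read across 40 h.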
Assay [3] is described as follows: A CellTox Green Cytotoxicity Assay to monitor cytotoxicity in HepG2 cells - 32 hour (AID 1224883). Also: nearly all actives have a fitted effect of over 50% in size. The method, boiled down: as §2
Assay [4] can be described thus: A CellTox Green Cytotoxicity Assay to monitor cytotoxicity in HEK293 cells - 8 hour (AID 1224884). Also: nearly all actives have a fitted effect of over 35% in size. The method, boiled down:
as §1

A short description of assay [5]: qHTS RealTime-Glo MT Cell Viability Assay in HepG2 cells - 16 hour (AID 1224885). Also: nearly all actives have a fitted effect of over 50% in size. The method, boiled down:
(§3)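 Luminescence read-out: viable HepG2 cells reduce a prosubstrate to a NanoLuc substrate, giving a signal proportional to live cell number. Reads taken at 0, 8, 16, 24, 32 and 40 h of compound exposure at 37 C.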
On the technique in general: In qHTS, concentration-response curves come from the screen itself.

A short description of assay [6]: qHTS RealTime-Glo MT Cell Viability Assay in HEK293 cells - 24 hour (AID 1224886). Also: nearly all actives have a fitted effect of over 50% in size. Also: potency is read from the fitted curve at half-maximal effect. In short, it runs like this:
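Nonlytic real-time viability readout: viable cells convert prosubstrate to NanoLuc substrate, giving luminescence proportional to live cell number. HEK293, 600 cells/well, compound added after 5 h, continuous culture at 37 C.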

Assay [7] can be described thus: qHTS RealTime-Glo MT Cell Viability Assay in HEK293 cells - 8 hour (AID 1224887). Also: top concentration of the series differs between compounds; nearly all actives have a fitted effect of over 50% in size. In short, it runs like this: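 Tox21 screen in HEK293 using RealTime-Glo MT chemistry, with cells and reagent co-dispensed. Luminescence proportional to viable cell number was captured at intervals during 40 h compound exposure at 37 C.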
Assay [8] in a line: qHTS RealTime-Glo MT Cell Viability Assay in HepG2 cells - 0 hour (AID 1224889). Also: nearly all actives have a fitted effect of over 50% in size. In short, it runs like this:
as §3

Assay [9] in a line: A CellTox Green Cytotoxicity Assay to monitor cytotoxicity in HepG2 cells - 8 hour (AID 1224890). Also: nearly all actives have a fitted effect of over 45% in size. In short, it runs like this: as §2
Assay [10] in a line: qHTS assay to identify small molecule antagonists of the estrogen receptor alpha (ER-alpha) signaling pathway using the BG1 cell line in the presence of 0.1 nM 17-beta-estradiol - cell viability counter screen (AID 1259241). Also: nearly all actives have a fitted effect of over 40% in size. In short, it runs like this:
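Cells were plated and left 24 hr, compounds in DMSO were pinned in, 17beta-estradiol was added to 0.1 nM final, and after 22 hr CellTiter-Fluor reagent was added for 30 min before fluorescence was read.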

A short description of assay [11]: qHTS assay to identify small molecule antagonists of the androgen receptor (AR) signaling pathway using the MDA cell line in the presence of 0.5 nM R1881 - cell viability counter screen (AID 1259242). Also: nearly all actives have a fitted effect of over 45% in size. In short, it runs like this: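 R1881 at 0.5 nM final stimulated MDA-kb2 cells during 16 hr compound treatment at 37C. Cytotoxicity read: CellTiter-Fluor fluorescence after 30 min.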

Assay [12] deals with Androgen receptor (Homo sapiens) (UniProt P10275). Description: qHTS assay to identify small molecule antagonists of the androgen receptor (AR) signaling pathway using the MDA cell line in the presence of 0.5 nM R1881 (AID 1259243). Also: nearly all actives have a fitted effect of over 50% in size. The method, boiled down:
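We exposed MDA-kb2 cells to compounds under 0.5 nM R1881 stimulation for 16 hr at 37C and quantified MMTV-driven luciferase by luminescence.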

A short description of assay [13]: qHTS assay to identify small molecule HDAC inhibitors (AID 1259364).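 Also: wild-type HCT-116 cells with endogenous class I/II HDAC activity; top concentration of the series differs between compounds; nearly all actives have a fitted effect of over 45% in size.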 The method, boiled down:
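Relative class I and II HDAC activity is taken from the luminogenic signal in HCT-116 cells, with compound exposure 2 hr and reagent development 30 min at room temperature.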

Assay [14] in a line: qHTS assay to identify small molecule HDAC inhibitors - cell viability counter screen (AID 1259365). In short, it runs like this: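 Counter screen in wild-type HCT-116 cells: compounds dissolved in DMSO are pin-transferred onto overnight-plated cells and left 2hr at 37C. ATP-based CellTiter-Glo luminescence then measures viable cells.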
The nature of assay [15]: qHTS assay to identify small molecule agonists of the sonic hedgehog signaling (Shh) pathway - cell viability counter screen (AID 1259366). Also: nearly all actives have a fitted effect of over 50% in size. In short, it runs like this:
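Cells are plated at 2,000 per well and left 4hr at 37C, 5% CO2 before compound addition. After 23hr of treatment, CellTiter-Fluor reagent is added for 1hr at 37C and fluorescence is measured.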

Assay [16] is described as follows: qHTS assay to identify small molecule antagonists of the sonic hedgehog signaling (Shh) pathway - cell viability counter screen (AID 1259367). Also: nearly all actives have a fitted effect of over 55% in size. Also: potency is read from the fitted curve at half-maximal effect. In short, it runs like this:
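NIH/3T3-derived Gli1-Luc reporter cells, 2,000/well, plated 4 hr before compound addition, then stimulated with conditioned medium for 24 hr at 37C. Viability measured in the same wells by CellTiter-Fluor fluorescence, reagent added at 23 hr for 1 hr.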

Assay [17] in a line: qHTS assay to identify small molecule agonists of the sonic hedgehog signaling (Shh) pathway (AID 1259368; calls by dose curve;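 also: NIH/3T3-derived 3T3Gli1-Luc cells carrying a stable Gli1-driven firefly luciferase reporter; series mostly up to about 92 µM; nearly all actives have a fitted effect of over 15% in size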). The method, boiled down: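 Mouse fibroblast (NIH/3T3) reporter cells with stably integrated Gli1-Luc were treated 24 hr with compound; firefly luciferase luminescence served as the read-out.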
Assay [18] is described as follows: A CellTox Green Cytotoxicity Assay to monitor cytotoxicity in HEK293 cells - 16 hour (AID 1224888). Also: nearly all actives have a fitted effect of over 35% in size. The method, boiled down:
as §1

For assay [19], the target named is Estrogen receptor (Homo sapiens) (UniProt P03372). Nature of the assay: qHTS assay to identify small molecule antagonists of the estrogen receptor alpha (ER-alpha) signaling pathway using the BG1 cell line in the presence of 0.1 nM 17-beta-estradiol (AID 1259244). Also: nearly all actives have a fitted effect of over 50% in size. In short, it runs like this:
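VM7Luc4E2; 4xERE-luciferase; 0.1 nM E2 final; 22 h co-incubation, 37C; ONE-Glo luminescence after 30 min at room temperature.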

Assay [20] is described as follows: qHTS assay to identify small molecule phospholipidosis (PLD) inducers (AID 1259344; active = well fitted curve in the direction sought with a large enough effect; an effect the other way counts as inactive or inconclusive). In short, it runs like this: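 HepG2 cells, 900/well, treated with compound plus LipidTOX Red for 24 h at 37 C; amiodarone positive and DMSO negative controls. Fixed with paraformaldehyde/Hoechst, then high-content imaging scored LipidTOX pit count and integrated intensity per well and per cell.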

Where “and” joins values, the source holds several entries; their conditions need not be identical. Identical values can stand only once. Records with an inconclusive call do not appear. A structure can be active in one record and inactive in another. Calls of active or inactive are those of the source. Unless noted, calls follow the shape of the dose curve; as a rule, active = well fitted curve in the direction sought with a large enough effect in the repeat runs; inconclusive = weak or mixed curves; inactive = no such curve, though single readings can be large; an effect the other way counts as inactive or inconclusive.

Androgen receptor (Homo sapiens), sequence (P10275 whole entry, looked up): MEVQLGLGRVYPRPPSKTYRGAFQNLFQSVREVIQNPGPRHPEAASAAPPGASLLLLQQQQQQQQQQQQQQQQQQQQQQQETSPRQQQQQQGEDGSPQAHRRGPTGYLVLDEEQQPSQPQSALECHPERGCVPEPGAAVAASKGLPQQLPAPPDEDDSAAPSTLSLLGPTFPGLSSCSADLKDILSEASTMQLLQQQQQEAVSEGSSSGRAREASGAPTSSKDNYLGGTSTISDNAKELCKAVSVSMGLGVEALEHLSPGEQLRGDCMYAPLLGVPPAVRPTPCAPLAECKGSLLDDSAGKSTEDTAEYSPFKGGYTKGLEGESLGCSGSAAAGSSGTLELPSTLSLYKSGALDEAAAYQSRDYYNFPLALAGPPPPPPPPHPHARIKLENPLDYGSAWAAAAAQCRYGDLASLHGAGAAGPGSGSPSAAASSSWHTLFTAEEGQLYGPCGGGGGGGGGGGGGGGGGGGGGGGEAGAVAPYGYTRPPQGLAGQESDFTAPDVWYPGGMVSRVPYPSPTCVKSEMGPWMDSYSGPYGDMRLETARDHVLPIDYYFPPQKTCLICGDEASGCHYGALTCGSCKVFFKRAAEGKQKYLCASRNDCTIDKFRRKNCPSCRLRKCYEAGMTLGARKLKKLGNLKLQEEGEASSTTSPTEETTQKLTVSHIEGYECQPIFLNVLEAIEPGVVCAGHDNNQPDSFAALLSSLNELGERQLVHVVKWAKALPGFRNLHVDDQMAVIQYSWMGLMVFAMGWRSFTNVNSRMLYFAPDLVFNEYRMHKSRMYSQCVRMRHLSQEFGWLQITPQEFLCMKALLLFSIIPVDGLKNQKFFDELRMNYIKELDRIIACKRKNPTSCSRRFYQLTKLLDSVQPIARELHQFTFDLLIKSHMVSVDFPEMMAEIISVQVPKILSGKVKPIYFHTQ
Estrogen receptor (Homo sapiens), sequence (P03372 whole entry, looked up): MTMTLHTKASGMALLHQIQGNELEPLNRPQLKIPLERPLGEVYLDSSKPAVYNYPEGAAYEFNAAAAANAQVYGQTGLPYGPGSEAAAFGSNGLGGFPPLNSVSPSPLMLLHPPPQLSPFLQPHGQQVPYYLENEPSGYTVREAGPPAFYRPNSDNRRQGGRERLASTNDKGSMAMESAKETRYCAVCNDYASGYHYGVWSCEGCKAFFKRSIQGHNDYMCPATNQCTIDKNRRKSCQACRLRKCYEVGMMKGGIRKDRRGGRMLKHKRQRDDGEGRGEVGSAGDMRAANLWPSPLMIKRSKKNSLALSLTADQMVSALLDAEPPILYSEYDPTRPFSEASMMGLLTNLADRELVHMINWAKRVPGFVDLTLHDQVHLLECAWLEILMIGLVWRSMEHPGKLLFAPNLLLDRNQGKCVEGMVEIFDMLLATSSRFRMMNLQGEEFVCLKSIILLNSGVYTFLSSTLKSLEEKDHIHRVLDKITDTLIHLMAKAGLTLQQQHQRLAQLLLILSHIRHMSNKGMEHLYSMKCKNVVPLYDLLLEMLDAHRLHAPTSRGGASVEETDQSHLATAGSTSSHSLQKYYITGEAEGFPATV

As to `CC(C)CC(=O)CC(C)CC(C)C` (stereo not drawn), the Potency entry in [1], in assay [3], in [5], in assay [7], in [8] and in assay [10] was “inactive” each time. For the same molecule, the Potency result in [11], in assay [12], in assay [13], in assay [15] and in assay [16] was “inactive” each time. The call in assay [2], in assay [4], in assay [9], in assay [14] and in assay [17] was inactive. The Potency result in [6] was “inactive and 19.5 µM (active)”.

Consider `CCOCCOCCOCCO`, for which the Potency entry in assay [1], in assay [3], in assay [5], in assay [7], in [18] and in [8] was “inactive” in each case. Also, the Potency entry in [10], in assay [11], in assay [13] and in assay [16] was “inactive” in each case. Further, the call in [2], in assay [4], in [9], in [14] and in assay [17] was inactive.

`Cc1ccc2ncccc2c1`: the Potency entry in [1], in assay [3], in assay [5], in assay [6], in [7] and in assay [18] was “inactive” each time. Further, the Potency result in [8], in assay [10], in assay [11], in assay [19], in assay [13] and in assay [15] was “inactive” each time. For the same molecule, the Potency entry in assay [16] was “inactive”. The call in [2], in assay [4], in assay [9], in [14] and in assay [17] was inactive.

`CN/C(=C\[N+](=O)[O-])NCCSCc1csc(CN(C)C)n1`: the Potency result in assay [1], in assay [3], in assay [5], in assay [6], in assay [7] and in assay [18] was “inactive” in each case. Moreover, the Potency entry in [8], in assay [10], in [11], in [12], in [13] and in assay [16] was “inactive” each time. The molecule was classed as inactive in assay [2], in [4], in [9], in [20], in assay [14] and in assay [17].

In the case of `C=CC(C)CCCC(C)(C)O` (stereo not drawn), the Potency result in assay [1], in assay [3], in assay [5], in [6], in assay [7] and in assay [18] was “inactive” throughout. Also, the Potency entry in assay [8], in [10], in assay [11], in assay [19], in [15] and in assay [16] was “inactive” throughout. Also, the result in assay [2], in assay [4], in [9], in assay [14] and in assay [17] was inactive.

With `COCCOC(=O)c1ccccc1C(=O)OCCOC`, the Potency entry in [1], in [3], in assay [5], in assay [6], in assay [7] and in [18] was “inactive” each time. The Potency result in assay [8], in assay [10], in assay [11], in [13], in assay [15] and in [16] was “inactive” throughout. Moreover, the molecule was called inactive in assay [2], in assay [4], in assay [9], in [14] and in assay [17].

For `CC(=O)OCc1ccco1`, the Potency entry in assay [1], in [3], in assay [5], in assay [6], in assay [7] and in assay [18] was “inactive” in each case. Further, the Potency entry in assay [8], in [10], in [11] and in [19] was “inactive” throughout. Moreover, the outcome in assay [2], in [4], in assay [9], in assay [14] and in [17] was inactive. The Potency in assay [16] is 68.2 µM (active) and inactive.

For `CSc1ccc(Cl)cc1`, the Potency result in assay [1], in assay [3], in assay [5], in assay [6], in assay [7] and in assay [18] was “inactive” throughout. Besides, the Potency entry in [8], in assay [10], in assay [11], in [12], in assay [19] and in assay [16] was “inactive” in each case. Besides, the outcome in assay [2], in [4], in [9], in assay [14] and in [17] was inactive.

For the molecule `CN(C)CCOC(=O)COc1ccc(Cl)cc1`, the Potency result in [1], in [3], in [5], in assay [6], in [7] and in [18] was “inactive” each time. Further, the Potency entry in [8], in assay [10], in assay [11], in [13], in assay [15] and in assay [16] was “inactive” in each case. The outcome in [2], in assay [4], in [9], in assay [20], in assay [14] and in assay [17] was inactive.
